# Measurements as given in PubChem BioAssay (NCATS).
# Records with an inconclusive call do not appear. Where a call stands in place of a potency, no number is given. Calls of active or inactive are those of the source. The call rests on the fitted dose curve; in most records, active means well fitted curve in the direction sought with a large enough effect; inconclusive means small, poorly fitted or top-dose-only effect, or another doubt; inactive means no such curve, though single readings can be large; an effect the other way counts as inactive or inconclusive.
# Tests used:
# [1] = qHTS to identify inhibitors of the type 1 interferon - major histocompatibility complex class I in skeletal muscle: primary screen against the NCATS Pharmaceutical Collection (AID 1347407);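 further: luminescence of HiBiT knocked into endogenous HLA-B as interferon-induced MHC class I level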
# Method in brief: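 Luminescence from HiBiT-tagged endogenous HLA-B*08:01 served as the read-out of IFN-beta-induced MHC class I in CRISPR-engineered C25cl48 myoblasts. Cells received 4 ng/ml IFN-beta plus compound (high final 46 uM, […]) for 24 h.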
# [2] = target: Protein phosphatase 1D (Homo sapiens) (UniProt O15297); test: RapidFire Mass Spectrometry qHTS Assay for Modulators of WT P53-Induced Phosphatase 1 (WIP1) (AID 1347424);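 further: amount of dephosphorylated VEPPL-S-QETFS peptide product formed by WIP1; series mostly up to about 63 µM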
# Method in brief: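 Mass-spectrometric measurement of dephosphorylated peptide after a 5 min room-temperature reaction of 10 nM WIP1 with 2 uM phosphopeptide, following 1 h compound preincubation in 30 mM MgCl2 buffer.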
# [3] = target: Protein phosphatase 1D (Homo sapiens) (UniProt O15297); test: Rhodamine-PBP qHTS Assay for Modulators of WT P53-Induced Phosphatase 1 (WIP1) (AID 1347425)
# Method in brief: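 WIP1 (5 nM final) was preincubated with compound for 1 hour at room temperature. It then dephosphorylated 10 uM VEPPL-pS-QETFS peptide in Tris-HCl pH 7.5 with 30 mM MgCl2. Released Pi was detected by 10 uM Rh-PBP fluorescence (ex 525/em 598 nm) read at 1-min intervals for 11 min, as delta f1 - f0.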
# [4] = Primary qHTS for inhibitors of La Crosse Virus (LACV) - induced cell death in SH-SY5Y cells (AID 1508616);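 further: top concentration of the series differs between compounds; higher means more rescue of cells from virus-induced death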
# Method in brief: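 Cytopathicity rescue screen: compounds pinned onto SH-SY5Y cells, which are then infected with LACV (MOI 0.01) and held 6 days at 37C. Percent activity is scaled between infected DMSO control and uninfected DMSO control.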
# [5] = target: Calcium and integrin-binding protein 1 (Homo sapiens) (UniProt Q99828); test: Primary qHTS for Identification of Calcium Integrin Binding Protein 1 (CIB1) Competitor (AID 1508620); further: potency means the concentration at half of the fitted maximal effect
# Method in brief: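 Fluorescence polarization competition: CIB1-GST (1 uM final) preincubated with compound 15 min at room temperature, then FITC-labeled alphaIIb peptide (100 nM final) added for another 15 min. Polarization read at Ex 480/Em 540.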
# [6] = target: Calcium and integrin-binding protein 1 (Homo sapiens) (UniProt Q99828); test: Confirmatory qHTS for Identification of Calcium Integrin Binding Protein 1 (CIB1) Competitor (AID 1508617); further: nearly all actives have a fitted effect of over 65% in size; further: potency means the concentration at half of the fitted maximal effect
# Method in brief: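 FP competition: CIB1-GST (1 uM final) in 5 mM HEPES pH 7.4, 125 mM NaCl, 5 mM CaCl2, 0.01% Tween20 preincubated 15 min RT with compounds (up to 114 uM), then FITC-alphaIIb peptide (100 nM), 15 min RT; Ex 480/Em 540.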
# Sequence of Calcium and integrin-binding protein 1 (Homo sapiens) (Q99828 whole entry, looked up): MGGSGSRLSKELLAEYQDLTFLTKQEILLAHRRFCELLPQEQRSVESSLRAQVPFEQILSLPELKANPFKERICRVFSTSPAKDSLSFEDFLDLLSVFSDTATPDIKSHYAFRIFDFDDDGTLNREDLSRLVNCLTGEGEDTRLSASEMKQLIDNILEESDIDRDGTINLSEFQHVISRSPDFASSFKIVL
# Sequence of Protein phosphatase 1D (Homo sapiens) (O15297 whole entry, looked up): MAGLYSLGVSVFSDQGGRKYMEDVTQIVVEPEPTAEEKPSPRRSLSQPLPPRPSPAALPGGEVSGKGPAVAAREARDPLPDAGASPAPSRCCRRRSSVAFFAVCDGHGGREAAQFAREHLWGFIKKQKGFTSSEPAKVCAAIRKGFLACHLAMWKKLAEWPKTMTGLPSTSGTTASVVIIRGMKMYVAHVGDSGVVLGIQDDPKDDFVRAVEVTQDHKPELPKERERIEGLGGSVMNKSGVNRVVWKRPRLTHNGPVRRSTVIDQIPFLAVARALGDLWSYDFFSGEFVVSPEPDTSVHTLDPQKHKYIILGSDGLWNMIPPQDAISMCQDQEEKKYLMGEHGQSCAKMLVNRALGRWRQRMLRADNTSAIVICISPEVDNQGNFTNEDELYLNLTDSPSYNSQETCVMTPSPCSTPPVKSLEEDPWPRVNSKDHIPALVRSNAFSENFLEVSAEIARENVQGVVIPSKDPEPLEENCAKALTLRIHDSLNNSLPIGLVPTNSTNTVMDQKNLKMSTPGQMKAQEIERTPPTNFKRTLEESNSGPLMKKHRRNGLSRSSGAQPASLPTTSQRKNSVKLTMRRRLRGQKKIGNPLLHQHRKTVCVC
SMILES,Potency [1],Potency [2],outcome [3],outcome [4],Potency [5],Potency [6]
CCOC(=O)C(=O)CCCCCCl,inactive,inactive,inactive,inactive,inactive,–
COc1cc(C=O)ccc1O,inactive,inactive,inactive,inactive,inactive,–
O=C(O)Cn1cnnn1,inactive,inactive,inactive,inactive,inactive,–
CC(C)C[C@H](NC(=O)CNC(=O)[C@H](Cc1ccc(O)cc1)NC(=O)[C@H](CO)NC(=O)[C@H](Cc1c[nH]c2ccccc12)NC(=O)[C@H](Cc1cnc[nH]1)NC(=O)[C@@H]1CCC(=O)N1)C(=O)N[C@@H](CCCN=C(N)N)C(=O)N1CCC[C@H]1C(=O)NCC(N)=O (stereo in doubt),inactive,inactive,inactive,inactive,inactive,–
CCCC(=O)O[C@]1(C(=O)CCl)[C@@H](C)C[C@H]2[C@@H]3CCC4=CC(=O)C=C[C@]4(C)[C@@]3(F)C(=O)C[C@@]21C,inactive,inactive,inactive,inactive,inactive,–
Brc1ccccc1-c1ccccc1,inactive,inactive,inactive,inactive,inactive,–
CC(CC(C#N)(c1ccccc1)C(C)C)N(C)C (configuration not stated),inactive,inactive,inactive,inactive,inactive,–
CC(C)NC(=O)c1ccc(C=O)cc1,inactive,inactive,inactive,inactive,inactive,–
CN1CC(=O)N2[C@H](c3ccc4c(c3)OCO4)c3[nH]c4ccccc4c3C[C@@H]2C1=O,inactive,inactive,inactive,inactive,inactive,–
OC1(c2ccc(Cl)cc2)CCNCC1,inactive,inactive,inactive,inactive,inactive,–
COc1cc2c(cc1OC)C(=O)CC2,inactive,inactive,inactive,inactive,inactive,–
CCN1CCN(C(=O)N[C@@H](C(=O)N[C@@H]2C(=O)N3[C@@H]2SC(C)(C)[C@H]3C(=O)O)c2ccccc2)C(=O)C1=O,inactive,inactive,inactive,inactive,inactive,–
OCc1cccnc1,inactive,inactive,inactive,inactive,inactive,–
Cc1onc(-c2ccccc2)c1C(=O)Cl,inactive,inactive,inactive,inactive,inactive,–
O=C(NO)c1ccccc1,inactive,inactive,inactive,inactive,inactive,–
COc1cc2c(cc1OC)CN(C(=O)[C@H](C)N[C@@H](CCc1ccccc1)C(=O)O)[C@H](C(=O)O)C2,inactive,inactive,inactive,inactive,inactive,–
CCCc1ncc(C(=O)O)s1,inactive,inactive,inactive,inactive,inactive,–
Cn1c(=O)c2c(ncn2CC(=O)O)n(C)c1=O,inactive,inactive,inactive,inactive,inactive,–
Cc1ccccc1C(=O)N1CC/C(=N\OS(=O)(=O)O)c2ccc(Cl)cc21,inactive,inactive,inactive,inactive,inactive,–
CC1(C)O[C@@H]2C[C@H]3[C@@H]4C[C@H](F)C5=CC(=O)C=C[C@]5(C)[C@@]4(F)[C@@H](O)C[C@]3(C)[C@]2(C(=O)CO)O1,inactive,inactive,inactive,inactive,inactive,–
CCOC(=O)c1ccc(O)c(O)c1,inactive,inactive,inactive,inactive,inactive,–
CN(C(=O)C(Cl)Cl)c1ccc(OC(=O)c2ccco2)cc1,inactive,inactive,inactive,inactive,inactive,–
Cc1ncc(CO)c(CO)c1O,inactive,inactive,inactive,inactive,inactive,–
NC(=O)NS(=O)(=O)c1ccc(Cl)cc1,inactive,inactive,inactive,inactive,inactive,–
CCCCC/C=C\C/C=C\CCCCCCCC(=O)NC(C)c1ccccc1 (configuration not stated),inactive,inactive,inactive,inactive,inactive,–

SMILES,Potency [1],Potency [2],outcome [3],outcome [4],Potency [5],Potency [6]
COCCc1ccccn1,inactive,inactive,inactive,inactive,inactive,–
Cc1cc(=O)oc2cc(O[C@@H]3SC[C@@H](O)[C@H](O)[C@H]3O)ccc12,inactive,inactive,inactive,inactive,inactive,–
CCCC(=O)O[C@]1(C(=O)CC)CC[C@H]2[C@@H]3CCC4=CC(=O)CC[C@]4(C)[C@H]3[C@@H](O)C[C@@]21C,inactive,inactive,inactive,inactive,inactive,–
Cc1coc2ccccc2c1=O,inactive,inactive,inactive,inactive,inactive,–
Nc1ccc(C(=O)N2CC3CC(CN(Cc4ccccc4)C3)C2)cc1,inactive,inactive,inactive,inactive,inactive,–
CN(C)CCOC(c1ccccc1)c1ccc(Br)cc1 (configuration not stated),inactive,inactive,inactive,inactive,inactive,–
CC(=O)OCC(=O)[C@@]1(O)CCC2C3CCC4=CC(=O)CC[C@]4(C)C3[C@@H](O)C[C@@]21C (some centres not stated),inactive,inactive,inactive,inactive,inactive,–
N#CSCC(=O)O,inactive,inactive,inactive,inactive,inactive,–
CCCC(CCC)(C(=O)OCC)C(=O)OCC,inactive,inactive,inactive,inactive,inactive,–
COc1cc2nc(Cl)nc(N)c2cc1OC,inactive,inactive,inactive,inactive,inactive,–
Cc1sccc1Br,inactive,inactive,inactive,inactive,inactive,–
Nc1ncnc2nc[nH]c12,inactive,inactive,inactive,inactive,inactive,–
Oc1ccccc1-c1nnco1,inactive,inactive,inactive,inactive,inactive,–
Cc1ccc(C(=O)C(=O)O)cc1C,inactive,inactive,inactive,inactive,inactive,–
CC(C)C[C@@H]1[C@H](c2ccccc2)OC(=O)N1CCCN1CCCCCC1,inactive,inactive,inactive,inactive,inactive,–
C[C@H]1NCc2cc(-c3ccc4c(=O)c(C(=O)O)cn(C5CC5)c4c3OC(F)F)ccc21,inactive,inactive,inactive,inactive,inactive,–
CC(=O)/C=C/C=C1/C2CCC(C2)C1(C)C (configuration not stated),inactive,inactive,inactive,inactive,inactive,–
CC(C)C(=O)Nc1cccc(C(F)(F)F)c1,inactive,inactive,inactive,inactive,inactive,–
O=C(OCC1(COC(=O)c2cccnc2)CCCC(COC(=O)c2cccnc2)(COC(=O)c2cccnc2)C1O)c1cccnc1,inactive,inactive,inactive,inactive,inactive,–
O=[N+]([O-])c1ccc(O)c2ncccc12,–,–,–,–,–,inactive
O=C(O)Cc1ccc(OCCNC[C@H](O)c2ccccc2)cc1,inactive,–,inactive,inactive,inactive,–
COc1cc(OC)nc(O[C@H](C(=O)O)C(OC)(c2ccccc2)c2ccccc2)n1,inactive,–,inactive,–,inactive,–
O=C(O)c1cn(C2CC2)c2cc(Cl)c(F)cc2c1=O,inactive,–,inactive,inactive,inactive,–
CC(C)=CCC/C(C)=C/CC/C(C)=C/CCC(=O)OC/C=C(\C)CCC=C(C)C,inactive,–,inactive,inactive,–,–
Cc1nc2n(c(=O)c1CCN1CCC(C(=O)c3ccc(F)cc3)CC1)CCS2,inactive,–,inactive,inactive,inactive,–

SMILES,Potency [1],Potency [2],outcome [3],outcome [4],Potency [5],Potency [6]
Cc1cc(O)c2c(O)c3c(O)cccc3cc2c1,inactive,–,–,inactive,inactive,–
Cn1cc(S(C)=O)c(=O)c2ccc(F)cc21 (configuration not stated),inactive,–,inactive,inactive,–,–
CCCCOC(=O)CCCCCCCCC(=O)OCCCC,inactive,–,inactive,inactive,inactive,–
COc1cc(S(N)(=O)=O)cc(C(=O)O)c1OC,inactive,–,inactive,inactive,inactive,–
C[C@@H](O[C@H]1OCCN(Cc2n[nH]c(=O)[nH]2)[C@H]1c1ccc(F)cc1)c1cc(C(F)(F)F)cc(C(F)(F)F)c1,inactive,–,–,inactive,inactive,–
O=C(Oc1ccccc1)c1ccccc1O,inactive,–,inactive,inactive,inactive,–
CCCCCCCC(=O)[O-].CCCCCCCC(=O)[O-].[Zn+2],inactive,–,–,inactive,–,–
CO/N=C(/C(=O)N[C@@H]1C(=O)N2C(C(=O)OCOC(=O)C(C)(C)C)=C(C)CS[C@H]12)c1csc(N)n1,inactive,–,inactive,inactive,inactive,–
CC(C)C(=O)Nc1cccc(C2CN3CCSC3=N2)c1 (configuration not stated),inactive,–,inactive,inactive,inactive,–
NCC(=O)O,inactive,–,inactive,inactive,–,–
CC(=O)N(CC(=O)N(C)C)c1ccccc1,inactive,–,inactive,inactive,inactive,–
Cc1oc(=O)oc1COC(=O)[C@@H]1N2C(=O)[C@@H](NC(=O)[C@H](N)c3ccccc3)[C@H]2SC1(C)C,inactive,–,inactive,inactive,–,–
CO[C@@]1(NC(=O)CSC[C@@H](N)C(=O)O)C(=O)N2C(C(=O)O)=C(CSc3nnnn3C)CS[C@@H]21,inactive,–,inactive,inactive,inactive,–
OC1(c2ccccc2)CCNCC1,inactive,–,inactive,inactive,inactive,–
O=C(O)C1CCC1,inactive,–,inactive,inactive,inactive,–
CCOC(=O)C(O)c1ccccc1 (configuration not stated),inactive,–,inactive,inactive,inactive,–
O=C(O)c1ccccc1Nc1cc(Cl)ccc1C(=O)O,inactive,–,inactive,inactive,inactive,–
COc1ccc(OC(=O)N(CC(=O)O)Cc2ccc(OCCc3nc(-c4ccccc4)oc3C)cc2)cc1,inactive,–,–,inactive,inactive,–
OCc1c[nH]c2ccccc12,inactive,–,–,inactive,inactive,–
NS(=O)(=O)c1ccc(N2CCCCS2(=O)=O)cc1,inactive,–,inactive,inactive,inactive,–
O=C(O)c1[nH]n(-c2ccc(S(=O)(=O)O)cc2)c(=O)c1N=Nc1ccc(S(=O)(=O)O)cc1,inactive,–,inactive,inactive,inactive,–
CCCC(=O)c1cc(O)c(O)cc1O,inactive,–,–,inactive,112 µM (active),35.5 µM (active)
CCOC(=O)OCC/C(SC(=O)OCC)=C(\C)N(C=O)Cc1cnc(C)nc1N,inactive,–,inactive,inactive,inactive,–
